# In all, about 69,000 compounds went through this assay and about 1,000 (1.4%) showed an effect of 50% or more. For the sample, strong results were picked, then their nearest neighbours and some compounds at random.
# Test system: Leishmania donovani
# Test: Leishmania intramacrophage assay
# Type: functional, organism-based
# Set-up: scale not given: in the data most compounds retested in dose-response had high values
smiles,measurement,setting,value
COc1ccc(NCc2nc(=O)n(CCC(C)C)[nH]2)cc1,Percent Effect,"30 µM, 30.03 µM",11.21%
O=C(Cc1cccc(F)c1)NCCNCc1ccc2c(c1)CCO2,Percent Effect,"30 µM, 30.03 µM",29.87%
O=c1[nH]c2nc(NCC3CCCO3)ncc2c(=O)n1-c1cccc(F)c1 (stereo not drawn),Percent Effect,"30.3 µM, […]",20.13%
O=c1[nH]c2nc(NCC3CCCO3)ncc2c(=O)n1-c1ccc(F)cc1 (stereo not drawn),Percent Effect,"30.3 µM, […]",51.53%
O=c1[nH]c2nc(NC3CC3)ncc2c(=O)n1-c1ccc(F)cc1,Percent Effect,"30.3 µM, […]",24.05%
O=C(c1cc(C2CCCCN2CCO)n[nH]1)N1CCOCC1.O=CO (stereo not drawn),Percent Effect,"30.3 µM, […]",-5.533%
COCC(=O)N(Cc1cccc(C)c1)Cc1ccccc1OC,Percent Effect,"30.3 µM, […]",40.9%
COc1ccccc1CN(Cc1cccc(C)c1)C(=O)[C@@H](N)CC(=O)O,Percent Effect,"30.3 µM, […]",13.42%
CN[C@@H](C)C(=O)N(Cc1cccc(C)c1)Cc1ccccc1OC,Percent Effect,"30.3 µM, […]",82.29%
CC1CN(C(=O)C2(c3cccc(F)c3)CCOCC2)CCO1 (stereo not drawn),Percent Effect,"30.3 µM, […]",18.33%
Cc1ccccc1C(=O)NCCCN1CCc2ccccc2C1,Percent Effect,30 µM,9.574%
O=C(NCCCN1CCc2ccccc2C1)c1ccccc1Cl,Percent Effect,30 µM,53%
O=C(NCCCN1CCc2ccccc2C1)c1ccccc1Br,Percent Effect,30 µM,36.73%
N#Cc1ccc(OCC(O)CN2CCC(Cn3cccn3)CC2)cc1 (stereo not drawn),Percent Effect,30 µM,5.34%
O=C(O)C(F)(F)F.O=C(O)[C@]12CCCN(C3CCOC3)C[C@H]1CN(c1nncs1)C2 (stereo partly drawn),Percent Effect,"30.3 µM, […]",23.22%
O=C(O)C(F)(F)F.O=C(O)[C@]12CCCN(CC3CCOC3)C[C@H]1CN(c1ncccn1)C2 (stereo partly drawn),Percent Effect,"30.3 µM, […]",22.4%
Cc1cnc(N2C[C@@H]3CN(C4CCOC4)CCC[C@]3(C(=O)O)C2)nc1.O=C(O)C(F)(F)F (stereo partly drawn),Percent Effect,"30.3 µM, […]",51.36%
CC(C)(C)OC(=O)N1CCCC[C@H]1C(=O)NCc1nccs1,Percent Effect,"30 µM, 30.03 µM",12.63%
CCc1c(C)sc(NC(=O)CN2CCOCC2)c1C(=O)OC,Percent Effect,"30.3 µM, […]",-39.48%
CCOC(=O)c1c(NC(=O)CN2CCN(C(C)=O)CC2)sc(C)c1C,Percent Effect,"30.3 µM, […]",29.91%
CCc1c(C)sc(NC(=O)CN2CCN(CC)CC2)c1C(=O)OC,Percent Effect,"30 µM, 30.03 µM",52.48%
Cc1cc(NC(=O)CN2CCCC2c2c(C)nn(C)c2Cl)on1 (stereo not drawn),Percent Effect,30 µM,24.03%
CCc1cc(CN(C)C(=O)c2cnn[nH]2)on1,Percent Effect,"30.3 µM, […]",12.71%
CCc1cc(CN(C)C(=O)c2cc(=O)[nH]c(=O)[nH]2)on1,Percent Effect,"30.3 µM, […]",53.82%
CCc1cc(CN(C)C(=O)c2cnon2)on1,Percent Effect,"30.3 µM, […]",11.76%
CCN1CCN(C(=O)c2cc(-c3cccs3)cs2)CC1,Percent Effect,"30.3 µM, […]",-1.143%
Cc1ccc(Cl)cc1NC(=O)C1CSc2ncc(C)c(=O)n2C1 (stereo not drawn),Percent Effect,"30.3 µM, […]",17.12%
COc1cccc(CN(C)c2ncc(C(N)=O)cc2Cl)c1,Percent Effect,"30.3 µM, […]",-8.015%
CCc1ncc(C(=O)NCCNc2ncnc3sccc23)s1,Percent Effect,"30.3 µM, […]",26.76%
CCc1nc(C)c(C(=O)NCCNc2ncnc3sccc23)s1,Percent Effect,"30.3 µM, […]",59.68%
Cc1ncc(C(=O)NCCNc2ncnc3sccc23)s1,Percent Effect,"30.3 µM, […]",20.47%
CC1(C)CCC(C(=O)N2CCCO2)c2ccccc21 (stereo not drawn),Percent Effect,"30.3 µM, […]",9.47%
CN(C)S(=O)(=O)N1CCC(c2c(C(N)=O)sc3ccccc23)C1 (stereo not drawn),Percent Effect,"30.3 µM, […]",31.42%
NC(=O)Nc1cccc(F)c1C(=O)NC1CCCC1,Percent Effect,"30.3 µM, […]",3.755%
Cc1cccnc1C(Cc1ccsc1)NCc1cnc(N(C)C)nc1 (stereo not drawn),Percent Effect,"30.3 µM, […]",17.18%
CC(C)Oc1cccc(CNC(Cc2ccsc2)c2nccs2)c1.Cl (stereo not drawn),Percent Effect,"30.3 µM, […]",-38.1%
COc1ccc(CNC(Cc2ccsc2)c2ncccc2C)cc1OC (stereo not drawn),Percent Effect,"30.3 µM, […]",25.36%
COc1cccc(OC)c1CNC(Cc1ccsc1)c1ccc(C)cn1 (stereo not drawn),Percent Effect,"30.3 µM, […]",99.68%
COc1ccc(CNC(Cc2ccsc2)c2ccc(C)cn2)c(OC)c1 (stereo not drawn),Percent Effect,"30.3 µM, […]",62.45%
COc1ccc(CNC(Cc2ccsc2)c2ccc(C)cn2)cc1OC.Cl (stereo not drawn),Percent Effect,"30.3 µM, […]",12%
N#Cc1c2n(c3c(=O)[nH]cnc13)CCCCC2,Percent Effect,"30.3 µM, […]",19.13%
Cc1ccccc1CNCc1cc(Cl)ccc1O,Percent Effect,"30.3 µM, […]",-18.5%
Cc1ccc(C)c(NCc2nc3n(n2)CCCCC3)c1,Percent Effect,"30.3 µM, […]",-6.245%
CN(Cc1ccc2c(c1)OCO2)C(=O)c1ccc(C2CCCNC2)cc1 (stereo not drawn),Percent Effect,"30.3 µM, […]",4.185%
CSc1cccc(CN(C)C(=O)c2ccc(C3CCCNC3)cc2)c1 (stereo not drawn),Percent Effect,"30.3 µM, […]",52.27%
CSc1cccc(CN(C)C(=O)c2cccc(C3CCCNC3)c2)c1 (stereo not drawn),Percent Effect,"30.3 µM, […]",27.95%
CC(C)NC(=O)c1noc2c1CN(Cc1cnn(C)c1)CC2,Percent Effect,"30.3 µM, […]",0.4989%
Cc1noc(C)c1C(=O)NCc1ccc(N2CCCCCC2)nc1,Percent Effect,30 µM,36.14%
CCc1[nH]c2c(CNc3cncc(C(=O)OC)n3)cc(C)cc2c1C,Percent Effect,"30.3 µM, […]",-70.43%
CNc1cc(C)nc(NCc2cc(C)cc3c(C)c(C)[nH]c23)n1,Percent Effect,"30.3 µM, […]",-40.33%
CCc1[nH]c2c(CNc3nccc(N)n3)cc(C)cc2c1C,Percent Effect,"30.3 µM, […]",21.52%
CCc1[nH]c2c(CNc3nc(C)cc(NC)n3)cc(C)cc2c1C,Percent Effect,"30.3 µM, […]",89.36%
CNc1nc(C)cc(NCc2cc(C)cc3c(C)c(C)[nH]c23)n1,Percent Effect,"30.3 µM, […]",35.88%
CCc1[nH]c2c(CNc3cc(C)nc(NC)n3)cc(C)cc2c1C,Percent Effect,"30.3 µM, […]",71.01%
CC(C)c1ccc(S(=O)(=O)NC2CCN(CC(F)(F)F)C2)cc1 (stereo not drawn),Percent Effect,"30.3 µM, […]",20.88%
O=C(CC1CCCC1)N1CCCC1c1ccc(CN2CCOCC2)cn1 (stereo not drawn),Percent Effect,"30.3 µM, […]",7.793%
COc1ccccc1CN1C[C@@H](F)[C@@H](OCc2nc3ncccc3[nH]2)C1,Percent Effect,"30.3 µM, […]",33.82%
CCC(NC(=O)Cn1ccc(=O)n(C)c1=O)c1ccc(OC)cc1 (stereo not drawn),Percent Effect,"30.3 µM, […]",24.09%
CCc1ocnc1C(=O)Nc1ccc2ccn(CCN(C)C)c2c1,Percent Effect,"30.3 µM, […]",-1.774%
COCC1CC2(CCN(Cc3nccs3)CC2)CN1Cc1ccccn1.O=C(O)C(F)(F)F.O=C(O)C(F)(F)F.O=C(O)C(F)(F)F (stereo not drawn),Percent Effect,"30.3 µM, […]",50.9%
COCC1CC2(CCN(Cc3ccccn3)CC2)CN1c1ncccn1.O=C(O)C(F)(F)F.O=C(O)C(F)(F)F.O=C(O)C(F)(F)F (stereo not drawn),Percent Effect,"30.3 µM, […]",-16.53%
COCC(=O)N1CCC2(CC1)CC(COC)N(Cc1ccccn1)C2.O=C(O)C(F)(F)F (stereo not drawn),Percent Effect,"30.3 µM, […]",12.17%
O=C(O)C(F)(F)F.O=C1CC[C@H]2[C@H](CCN2C(=O)C2CCOCC2)N1Cc1ccncc1,Percent Effect,"30 µM, 30.03 µM",15.79%

# From ChEMBL document CHEMBL3988442, “University of Dundee, Small-Polar-MMV Screening Library” (2021)
